Measurements from PubChem BioAssay (NCATS).
Records with an inconclusive call do not appear. The source made the active and inactive calls. Unless noted, calls come from the whole dose curve; as a rule, active = well fitted curve in the direction sought with a large enough effect; inconclusive = small, poorly fitted or top-dose-only effect, or another doubt; inactive = no such curve, though single readings can be large; an effect the other way counts as inactive or inconclusive.

Biological target: Lysosomal acid glucosylceramidase (Homo sapiens) (UniProt P04062)
Test: Glucocerebrosidase-p2 (AID 348; in the data active = potency below about 10 µM; note: potency is the fitted concentration of half-maximal effect)
Settings: purified GBA, blue fluorogenic substrate, 40 min
Method in brief: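 Compounds titrated from 0.6 nM upwards against 0.2 nM enzyme in pH 5.9 citric acid/KH2PO4, taurocholate, tween-20; blue fluorogenic substrate 80 uM, 40 min room temperature, stopped and read Ex 365/Em 440 for AC50.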

Sequence of Lysosomal acid glucosylceramidase (Homo sapiens) (P04062 whole entry, looked up): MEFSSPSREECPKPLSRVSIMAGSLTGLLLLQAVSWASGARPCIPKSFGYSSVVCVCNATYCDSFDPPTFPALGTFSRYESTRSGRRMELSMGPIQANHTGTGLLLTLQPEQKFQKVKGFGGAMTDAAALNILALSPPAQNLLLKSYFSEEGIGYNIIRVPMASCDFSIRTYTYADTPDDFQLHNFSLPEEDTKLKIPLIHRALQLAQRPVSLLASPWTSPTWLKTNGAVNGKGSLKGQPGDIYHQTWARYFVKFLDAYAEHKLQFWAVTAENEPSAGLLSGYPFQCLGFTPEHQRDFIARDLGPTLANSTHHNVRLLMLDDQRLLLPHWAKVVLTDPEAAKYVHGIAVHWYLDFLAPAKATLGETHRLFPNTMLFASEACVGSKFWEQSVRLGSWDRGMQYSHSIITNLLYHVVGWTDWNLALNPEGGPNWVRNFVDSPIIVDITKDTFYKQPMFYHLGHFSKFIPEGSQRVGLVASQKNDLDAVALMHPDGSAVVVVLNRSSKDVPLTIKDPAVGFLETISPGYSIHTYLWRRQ

Potency, inactive:
CN(C)c1ncc2ncc(=O)n(Cc3cccs3)c2n1 > 11.4 µM, O=C(c1cc(C(F)(F)F)cc(C(F)(F)F)c1)N1CCC2(CCCN(c3ncccn3)C2)CC1 > 11.4 µM, Nc1nc(N)c(-c2cccc(C(F)(F)F)c2)c(Cc2cccc(C(F)(F)F)c2)n1 > 11.4 µM, CCOc1ccc2nc3cc(N=Nc4ccc(N)nc4N)ccc3c(N)c2c1 > 11.4 µM

Test system: not listed separately
Test: AP1 Signaling Pathway (AID 357; active = well fitted curve in either direction with a large enough effect, not every such curve was filed as active;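 note: ME-180 reporter cells stimulated with EGF at its EC50 level; % is set by controls: 0 for no effect and ±100 for the full control effect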)
Settings: ME-180 AP-1-bla reporter, EGF-induced, beta-lactamase ratio, 5 h; at 7.69 µM (top of the series) unless noted
Method in brief: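 Cells are seeded overnight, exposed to compound titrations and an EC50 level of EGF for 5 hours at 37 °C, then loaded with CCF4 dye for 2.5 hours. Beta-lactamase activity under the AP-1 element is read as a blue/green ratio.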

Activity change, negative = inhibition, inactive:
CN(C)c1ncc2ncc(=O)n(Cc3cccs3)c2n1 -12.8%, O=C(c1cc(C(F)(F)F)cc(C(F)(F)F)c1)N1CCC2(CCCN(c3ncccn3)C2)CC1 -18.2%, Nc1nc(N)c(-c2cccc(C(F)(F)F)c2)c(Cc2cccc(C(F)(F)F)c2)n1 11.9%, CCOc1ccc2nc3cc(N=Nc4ccc(N)nc4N)ccc3c(N)c2c1 4.95%

Biological target: Cytochrome P450 1A2 (Homo sapiens) (UniProt P05177)
Test: p450-cyp1a2 (AID 410; calls by dose curve; note: potency is the fitted concentration of half-maximal effect)
Settings: recombinant CYP1A2, luciferin-ME demethylation, luminescence; series mostly up to 57 µM; activity change, negative = inhibition: at the top concentration
Method in brief: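 Luminescent readout of luciferin formed from Luciferin-ME by human CYP1A2; data normalized against complete inhibition by 57 uM furafylline. Enzyme 20nM, substrate 100uM at Km, 100mM KPO4 buffer, 60 min reaction at room temperature.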

Sequence of Cytochrome P450 1A2 (Homo sapiens) (P05177 whole entry, looked up): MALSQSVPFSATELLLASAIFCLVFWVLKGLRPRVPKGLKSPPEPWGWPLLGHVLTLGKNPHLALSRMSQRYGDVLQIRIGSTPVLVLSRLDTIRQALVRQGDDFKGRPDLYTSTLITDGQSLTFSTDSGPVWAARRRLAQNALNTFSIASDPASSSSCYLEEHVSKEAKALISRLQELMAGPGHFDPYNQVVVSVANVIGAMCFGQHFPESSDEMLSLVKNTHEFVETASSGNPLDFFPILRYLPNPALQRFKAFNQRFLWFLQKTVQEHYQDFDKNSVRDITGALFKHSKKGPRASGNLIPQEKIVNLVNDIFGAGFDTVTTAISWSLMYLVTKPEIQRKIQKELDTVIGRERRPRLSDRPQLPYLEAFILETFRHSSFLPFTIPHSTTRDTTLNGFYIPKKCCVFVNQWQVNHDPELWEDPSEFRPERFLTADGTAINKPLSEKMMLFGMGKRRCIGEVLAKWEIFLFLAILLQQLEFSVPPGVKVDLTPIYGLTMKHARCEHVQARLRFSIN

Potency, active:
CN(C)c1ncc2ncc(=O)n(Cc3cccs3)c2n1 1.58 µM, O=C(c1cc(C(F)(F)F)cc(C(F)(F)F)c1)N1CCC2(CCCN(c3ncccn3)C2)CC1 31.6 µM, CCOc1ccc2nc3cc(N=Nc4ccc(N)nc4N)ccc3c(N)c2c1 0.794 µM

Test system: not listed separately
Test: Stat Signaling Pathway (AID 446; active = well fitted curve in either direction with a large enough effect, not every such curve was filed as active;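 note: ME-180 cervical cancer cells given 40 pM IL-6 alongside compound; SIE-controlled beta-lactamase reporter measured as 460/530 nm FRET emission ratio; % is set by controls: 0 for no effect and ±100 for the full control effect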)
Settings: ME-180 SIE beta-lactamase reporter, IL-6 stimulated, 5 h; series mostly up to 7.69 µM; activity, negative = inhibition: at the top concentration
Method in brief: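 Reporter line: ME-180 cervical carcinoma, SIE-beta-lactamase. Treatment: compound with 40 pM IL-6, 5 hrs, 37 C, in low-serum OPTI-MEM with 10 mM HEPES pH 7.3. Detection: 460/530 nm fluorescence.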

activity, negative = inhibition, inactive:
CN(C)c1ncc2ncc(=O)n(Cc3cccs3)c2n1 0.988%, O=C(c1cc(C(F)(F)F)cc(C(F)(F)F)c1)N1CCC2(CCCN(c3ncccn3)C2)CC1 -13.8%, Nc1nc(N)c(-c2cccc(C(F)(F)F)c2)c(Cc2cccc(C(F)(F)F)c2)n1 6.34%, CCOc1ccc2nc3cc(N=Nc4ccc(N)nc4N)ccc3c(N)c2c1 20.5%

Biological target: Glucocorticoid receptor (Homo sapiens) (UniProt P04150)
Test: GR-EFC Redistribution (AID 451; calls by dose curve; note: potency is the fitted concentration of half-maximal effect)
Settings: CHO-K1 GR-EFC translocation, beta-gal luminescence, 2 h
Method in brief: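 CHO-K1 cells expressing nuclear EA and GR-ED fragments of b-gal; compounds titrated up to 46 uM final, 2 h at 37 C. GR nuclear translocation read as complemented b-gal luminescence after 1 h RT detection.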

Sequence of Glucocorticoid receptor (Homo sapiens) (P04150 whole entry, looked up): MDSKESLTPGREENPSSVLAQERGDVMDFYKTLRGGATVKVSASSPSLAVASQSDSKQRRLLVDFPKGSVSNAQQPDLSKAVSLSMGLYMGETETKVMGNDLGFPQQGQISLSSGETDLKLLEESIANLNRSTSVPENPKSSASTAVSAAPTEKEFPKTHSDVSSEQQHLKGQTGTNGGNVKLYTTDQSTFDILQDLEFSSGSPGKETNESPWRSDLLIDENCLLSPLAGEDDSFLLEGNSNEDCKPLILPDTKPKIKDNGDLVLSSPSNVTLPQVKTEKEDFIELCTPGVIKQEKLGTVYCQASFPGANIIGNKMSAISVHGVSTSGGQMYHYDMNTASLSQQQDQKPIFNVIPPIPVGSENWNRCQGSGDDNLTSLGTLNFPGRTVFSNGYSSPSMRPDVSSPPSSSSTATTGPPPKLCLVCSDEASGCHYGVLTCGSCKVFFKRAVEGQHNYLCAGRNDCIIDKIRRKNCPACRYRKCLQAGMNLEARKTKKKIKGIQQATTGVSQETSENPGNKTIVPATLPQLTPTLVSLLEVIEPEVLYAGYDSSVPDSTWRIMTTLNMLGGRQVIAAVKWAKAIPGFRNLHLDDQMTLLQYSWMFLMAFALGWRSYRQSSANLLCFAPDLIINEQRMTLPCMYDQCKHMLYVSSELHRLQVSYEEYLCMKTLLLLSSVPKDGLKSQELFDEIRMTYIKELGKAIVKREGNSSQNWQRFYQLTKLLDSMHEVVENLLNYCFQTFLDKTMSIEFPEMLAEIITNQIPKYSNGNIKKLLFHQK

Potency, inactive:
CN(C)c1ncc2ncc(=O)n(Cc3cccs3)c2n1 > 46 µM, O=C(c1cc(C(F)(F)F)cc(C(F)(F)F)c1)N1CCC2(CCCN(c3ncccn3)C2)CC1 > 46 µM, Nc1nc(N)c(-c2cccc(C(F)(F)F)c2)c(Cc2cccc(C(F)(F)F)c2)n1 > 9.22 µM, CCOc1ccc2nc3cc(N=Nc4ccc(N)nc4N)ccc3c(N)c2c1 > 9.22 µM

Biological target: Mitogen-activated protein kinase 10 (Mus musculus) (UniProt Q61831)
Test: JNK3 AlphaScreen Assay (AID 530; active = well fitted curve in either direction with a large enough effect, not every such curve was filed as active;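 note: kinase came from lysate of stimulated human HepG2 cells; signal reports phosphorylation of biotinylated GST-cJun 1-79 at Ser73 with 10 µM ATP; % is set by controls: 0 for no effect and ±100 for the full control effect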)
Settings: JNK3 lysate, c-Jun phosphorylation; series mostly up to 57.1 µM; activity change, negative = inhibition: at the top concentration
Method in brief: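 Pre-activated (IL-1β/TNFα) JNK3 in HepG2 lysates phosphorylates biotin-GST-cJun(1-79), 10 uM ATP; anti-phospho-cJun(Ser73) AlphaScreen read at room temperature, pH 7.6 Tris buffer. Compounds pre-incubated 15 min as titrations.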

Activity change, negative = inhibition, inactive:
CN(C)c1ncc2ncc(=O)n(Cc3cccs3)c2n1 6.66%, O=C(c1cc(C(F)(F)F)cc(C(F)(F)F)c1)N1CCC2(CCCN(c3ncccn3)C2)CC1 9.62%, Nc1nc(N)c(-c2cccc(C(F)(F)F)c2)c(Cc2cccc(C(F)(F)F)c2)n1 3.36% [at 11.4 µM], CCOc1ccc2nc3cc(N=Nc4ccc(N)nc4N)ccc3c(N)c2c1 -7.05% [at 11.4 µM]

Biological target: 3',5'-cyclic-AMP phosphodiesterase 4B (Homo sapiens) (UniProt Q07343)
Test: qHTS Assay for Inhibitors of PDE-IV (AID 607; active = well fitted activation curve with a large enough effect in the main read-out, with a control signal flat, not every such curve was filed as active; note: % of control where 0% means no effect)
Settings: HEK293 ACTOne CNG channel cells, membrane potential fluorescence; series mostly up to 22.9 µM; activation (PDE inhibition): at the top concentration
Method in brief: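 Cell-based read-out of cAMP via a modified cyclic nucleotide-gated channel and membrane potential dye (535/590 nm) in HEK293 cells expressing PDE4 endogenously. Compounds tested up to 22.9 uM final; 100 uM RO 20-1724 reference.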

Sequence of 3',5'-cyclic-AMP phosphodiesterase 4B (Homo sapiens) (Q07343 whole entry, looked up): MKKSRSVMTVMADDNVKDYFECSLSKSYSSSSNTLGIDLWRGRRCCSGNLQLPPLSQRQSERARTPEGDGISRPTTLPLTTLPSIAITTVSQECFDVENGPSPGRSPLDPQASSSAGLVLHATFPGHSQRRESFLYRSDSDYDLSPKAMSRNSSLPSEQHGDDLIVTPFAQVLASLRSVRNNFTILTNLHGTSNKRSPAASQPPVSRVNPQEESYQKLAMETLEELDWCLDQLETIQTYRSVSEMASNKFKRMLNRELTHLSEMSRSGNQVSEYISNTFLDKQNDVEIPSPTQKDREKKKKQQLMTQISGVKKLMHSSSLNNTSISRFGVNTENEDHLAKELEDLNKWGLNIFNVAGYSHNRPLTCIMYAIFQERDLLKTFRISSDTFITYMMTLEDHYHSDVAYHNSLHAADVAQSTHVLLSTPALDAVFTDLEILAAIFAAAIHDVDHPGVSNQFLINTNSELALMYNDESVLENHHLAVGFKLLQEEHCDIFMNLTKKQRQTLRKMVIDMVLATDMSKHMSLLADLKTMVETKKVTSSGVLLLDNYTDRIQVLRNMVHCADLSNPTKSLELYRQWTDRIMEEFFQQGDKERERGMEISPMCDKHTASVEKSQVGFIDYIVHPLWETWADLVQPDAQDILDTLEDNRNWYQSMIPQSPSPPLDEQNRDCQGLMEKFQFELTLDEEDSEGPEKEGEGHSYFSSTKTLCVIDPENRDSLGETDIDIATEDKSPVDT

Activation (PDE inhibition), inactive:
O=C(c1cc(C(F)(F)F)cc(C(F)(F)F)c1)N1CCC2(CCCN(c3ncccn3)C2)CC1 21.2%, Nc1nc(N)c(-c2cccc(C(F)(F)F)c2)c(Cc2cccc(C(F)(F)F)c2)n1 12.8%, CCOc1ccc2nc3cc(N=Nc4ccc(N)nc4N)ccc3c(N)c2c1 3.49%

Biological target: Cytochrome P450 3A4 (Homo sapiens) (UniProt P08684)
Test: qHTS Assay for Activators of Cytochrome P450 3A4 (AID 885); note: nearly all actives have a fitted effect of over 65% in size
Settings: recombinant CYP3A4, Luciferin-PPXE luminescence, 60 min; series mostly up to 57.1 µM; activity change, positive = activation: at the top concentration
Method in brief: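 Signal was normalized against complete inhibition by 57 uM ketoconazole. The reaction used 20nM CYP3A4 with 25uM Luciferin-PPXE, 10-min compound preincubation and a 60-min NADPH-supported step at RT.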

Sequence of Cytochrome P450 3A4 (Homo sapiens) (P08684 whole entry, looked up): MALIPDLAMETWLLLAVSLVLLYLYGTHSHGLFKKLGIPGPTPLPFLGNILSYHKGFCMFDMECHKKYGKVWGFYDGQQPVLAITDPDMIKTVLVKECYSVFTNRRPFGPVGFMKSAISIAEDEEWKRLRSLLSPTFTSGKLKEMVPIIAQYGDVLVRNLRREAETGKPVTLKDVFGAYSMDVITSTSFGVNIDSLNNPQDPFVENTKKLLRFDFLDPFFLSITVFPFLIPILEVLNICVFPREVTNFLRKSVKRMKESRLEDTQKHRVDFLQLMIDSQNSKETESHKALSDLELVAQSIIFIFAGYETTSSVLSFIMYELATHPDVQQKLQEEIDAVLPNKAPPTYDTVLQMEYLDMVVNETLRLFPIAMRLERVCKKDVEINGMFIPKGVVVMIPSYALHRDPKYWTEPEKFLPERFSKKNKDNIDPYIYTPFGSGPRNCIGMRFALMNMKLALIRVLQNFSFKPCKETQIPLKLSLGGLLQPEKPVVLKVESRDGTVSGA

Activity change, positive = activation, inactive:
CN(C)c1ncc2ncc(=O)n(Cc3cccs3)c2n1 -35.1%, O=C(c1cc(C(F)(F)F)cc(C(F)(F)F)c1)N1CCC2(CCCN(c3ncccn3)C2)CC1 -54.8%, Nc1nc(N)c(-c2cccc(C(F)(F)F)c2)c(Cc2cccc(C(F)(F)F)c2)n1 -31.2% [at 11.4 µM], COC(=O)[C@@]1(C)CCC[C@@]2(C)c3ccc(O)c(C(C)C)c3CCC21 (some centres undefined) -67.6%, CC(C)=CCc1c2c(c3occ(-c4ccc(O)cc4)c(=O)c3c1O)C=CC(C)(C)O2 -51.1%, O=c1c(O)c(-c2ccccc2)oc2ccc3occc3c12 -115%

Test system: not listed separately
Test: Confirmation and Secondary Assay for Modulators of Hemoglobin Beta Chain Splicing at IVS2 654 locus (AID 910);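 note: HeLa cells stably carrying EGFP split by mutant beta-globin IVS2-654 intron; % of control where 0% means no effect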
Settings: HeLa EGFP-654 splicing reporter, GFP fluorescence, 48 h; series mostly up to 46.1 µM; activation (splicing correction): at the top concentration
Method in brief: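 HeLa cells stably expressing EGFP interrupted by β-globin IVS2-654 intron, seeded overnight in Opti-MEM/2% FCS, then treated 2 days at 37 °C. Restored splicing read as total peak GFP intensity per well by laser scanning cytometry (488 nm excitation, 500–520 nm emission); 500 nM antisense PNA as control.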

Activation (splicing correction), inactive:
COC(=O)[C@@]1(C)CCC[C@@]2(C)c3ccc(O)c(C(C)C)c3CCC21 (some centres undefined) -9.1%, CC(C)=CCc1c2c(c3occ(-c4ccc(O)cc4)c(=O)c3c1O)C=CC(C)(C)O2 -9.32%, O=c1c(O)c(-c2ccccc2)oc2ccc3occc3c12 -1.95% [at 38.3 µM]

Test system: not listed separately
Test: Confirmation and Secondary Assay for Modulators of Hemoglobin Beta Chain Splicing at IVS2 705 locus (AID 930);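 note: HeLa cells stably expressing the EGFP-705 splicing reporter; GFP fluorescence per well restored by corrected splicing of the IVS2-705 intron in EGFP; % of control where 0% means no effect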
Settings: HeLa EGFP-705 splicing reporter, GFP fluorescence, 48 h; series mostly up to 46.1 µM; activation: at the top concentration
Method in brief: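 HeLa EGFP-705 reporter; 500 cells/well, o/n 37C 5% CO2; cpd 2 d; 488 ex/500-520 em laser scan; total peak GFP intensity/well. Ref: 500 nM […] antisense PNA.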

activation, inactive:
COC(=O)[C@@]1(C)CCC[C@@]2(C)c3ccc(O)c(C(C)C)c3CCC21 (some centres undefined) 1.55%, CC(C)=CCc1c2c(c3occ(-c4ccc(O)cc4)c(=O)c3c1O)C=CC(C)(C)O2 -0.938%, O=c1c(O)c(-c2ccccc2)oc2ccc3occc3c12 0.226% [at 38.3 µM]

Biological target: Rap guanine nucleotide exchange factor 3 (Homo sapiens) (UniProt O95398)
Test: Confirmatory qHTS for agonist of cAMP-regulated guanine nucleotide exchange factor 3 (EPAC1) (AID 1645881);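 note: EPAC1 catalysed release of BODIPY-GDP from Rap1B seen as fluorescence loss; 100% = effect of cAMP agonist control; nearly all actives have a fitted effect of over 75% in size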
Settings: EPAC1 Rap1B BODIPY-GDP exchange fluorescence; series mostly up to 154 µM; activation: at the top concentration

Sequence of Rap guanine nucleotide exchange factor 3 (Homo sapiens) (O95398 whole entry, looked up): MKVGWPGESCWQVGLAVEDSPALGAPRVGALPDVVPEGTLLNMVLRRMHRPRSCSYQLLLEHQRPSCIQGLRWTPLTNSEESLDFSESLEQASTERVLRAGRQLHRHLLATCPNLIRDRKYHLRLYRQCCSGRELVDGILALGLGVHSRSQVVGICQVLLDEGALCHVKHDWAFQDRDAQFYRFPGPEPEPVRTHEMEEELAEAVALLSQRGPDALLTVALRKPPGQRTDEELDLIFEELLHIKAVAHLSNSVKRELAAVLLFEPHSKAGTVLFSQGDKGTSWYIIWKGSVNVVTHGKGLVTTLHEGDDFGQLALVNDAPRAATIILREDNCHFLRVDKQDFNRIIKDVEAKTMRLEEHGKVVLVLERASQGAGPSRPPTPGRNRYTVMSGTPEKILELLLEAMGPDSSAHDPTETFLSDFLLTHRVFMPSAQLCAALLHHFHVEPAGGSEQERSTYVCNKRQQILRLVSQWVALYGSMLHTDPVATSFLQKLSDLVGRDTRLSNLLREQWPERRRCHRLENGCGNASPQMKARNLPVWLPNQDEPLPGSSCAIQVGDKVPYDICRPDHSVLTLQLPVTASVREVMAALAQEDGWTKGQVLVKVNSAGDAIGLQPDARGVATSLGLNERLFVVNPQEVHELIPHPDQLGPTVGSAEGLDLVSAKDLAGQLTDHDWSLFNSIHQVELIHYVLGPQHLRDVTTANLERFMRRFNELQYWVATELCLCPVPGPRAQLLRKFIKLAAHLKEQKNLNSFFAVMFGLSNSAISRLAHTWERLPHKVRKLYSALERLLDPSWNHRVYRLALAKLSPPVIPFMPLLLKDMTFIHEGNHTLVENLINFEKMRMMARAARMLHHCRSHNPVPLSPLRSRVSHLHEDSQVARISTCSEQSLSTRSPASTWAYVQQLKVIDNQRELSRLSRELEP

activation, inactive:
COc1ccc(OC)c(NC(=O)c2nc(S(=O)(=O)Cc3ccccc3)ncc2Cl)c1 1.03%
